Source: PubChem
Rows were chosen to be rich in hits. Some 6.8% of all compounds tested hit in one or more screens of this group.
KB-3-1 tox = KB-3-1 parental cell cytotoxicity. AID 1347075. KB-3-1 viability, CellTiter-Glo ATP luminescence, 72 h. Potency, µM (doses to about 46.1 µM), most hits filed as cytotoxic. hit rate 1.4% among 400,000; also: % is scaled to controls: 0 for no effect and ±100 for the full control effect; nearly all actives have a fitted effect of over 60% in size
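KB-3-1 parental drug-naive adenocarcinoma cells in DMEM/10% FBS, incubated 72 h at 37 C with pin-transferred compounds across a concentration series. Viability by CellTiter-Glo luminescence; concentration-response curves fitted after normalization.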
KB-V1 MDR tox = KB-V1 MDR subline cytotoxicity; KB-V1 MDR cells viability, CellTiter-Glo, 72 h; Potency, µM (top dose mostly 46.1 µM), usual class: cytotoxic; hit rate 3.4% among 400,000; AID 1347076; also: % is scaled to controls: 0 for no effect and ±100 for the full control effect; nearly all actives have a fitted effect of over 60% in size
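Cells of the MDR subline KB-V1 are plated, dosed with compound at multiple concentrations, and incubated 72 h at 37 degrees C; CellTiter-Glo is then added and luminescence read after 10 min.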
MCF10A rereplic = DNA re-replication induction in MCF 10a cells. MCF 10A DNA re-replication, Hoechst nuclear intensity, 48 h. Potency, µM (highest dose often 46.1 µM), for the others: top-dose activity, positive = re-replication, most hits filed as activators. hit rate 2.9% among 350,000. AID 624296; also: % of control where 0% means no effect; nearly all actives have a fitted effect of over 50% in size
PTAP TSG101 blk = blocks PTAP/TSG101 interaction to inhibit HIV-1 budding. Fluorescence polarization, FITC-PTAP peptide / Tsg101 binding. Potency, µM (series often up to 115 µM), inactives show top-dose activity change, negative = inhibition, usual class: inhibitors. 340,000 tested, under 10 active; active = well fitted inhibition curve with a large enough effect in the main read-out, with a control signal flat, not every such curve was filed as active; inconclusive = small, poorly fitted or top-dose-only effect, or effect the other way, or a change in a side signal; inactive = no such curve, though single readings can be large or run the other way; also: % of control where 0% means no effect
Target sequence (Q99816 whole entry, looked up): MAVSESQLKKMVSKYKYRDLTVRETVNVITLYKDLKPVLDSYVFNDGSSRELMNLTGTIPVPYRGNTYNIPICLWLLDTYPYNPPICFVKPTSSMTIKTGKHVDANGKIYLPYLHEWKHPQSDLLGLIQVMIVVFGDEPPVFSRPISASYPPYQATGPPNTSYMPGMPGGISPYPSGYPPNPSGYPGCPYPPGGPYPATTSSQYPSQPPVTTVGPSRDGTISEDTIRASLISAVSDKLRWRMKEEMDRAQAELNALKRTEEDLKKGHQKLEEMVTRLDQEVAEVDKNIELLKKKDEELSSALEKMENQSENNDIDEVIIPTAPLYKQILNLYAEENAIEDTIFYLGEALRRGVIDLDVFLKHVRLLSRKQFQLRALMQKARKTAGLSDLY
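FP read-out: FITC-PTAP peptide, 50 nM final, binding Tsg101 binding domain, 10 uM final; 20 min, r.t.; 10 mM HEPES pH 7.5, 0.15 M NaCl, 0.01% Tween 20, 3 mM EDTA, 0.1 mM TCEP.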
SW480 rereplic = inducers of DNA re-replication in SW480 colon cancer cells; SW480 DNA re-replication, Hoechst DNA content imaging, 48 h; Potency, µM (highest dose often 46.1 µM), for the others: top-dose re-replication activation, usual class: activators; hit rate 1.8% among 340,000; AID 624297; also: % of control where 0% means no effect; nearly all actives have a fitted effect of over 55% in size
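Compounds, transferred as 23 nL by pin tool, were incubated with cells for 48 hr; DNA content per nucleus was then quantified by Hoechst staining and fluorescence plate imaging.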
PINK1 expr mod = PINK1 expression modulation. hit rate 0.2% among 410,000. Potency, µM (highest dose often 76.6 µM), for the others: top-dose activation (PINK1 increase), actives largely listed as activators. AID 624263. PINK1 immunofluorescence, high-content cytometry, 24 h; active = well fitted activation curve with a large enough effect; inconclusive = small, poorly fitted or top-dose-only effect; cell line not stated here; also: % of control where 0% means no effect; nearly all actives have a fitted effect of over 65% in size
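Fluorescence from anti-PINK1 antibody, together with nuclear and cell stains, was scanned on a laser-scanning cytometer. Before staining, stable-line cells were incubated 24 hours with compounds at 5 concentrations; primary antibody 12 h at 10 degrees C.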
The depositor's hits bear a star; i = inactive; ? = inconclusive; · = no result shown; ! = not confirmed by another sample; [ ] = dose if it differs, or a comment. Unless noted, calls follow the shape of the dose curve; as a rule, active = well fitted curve in the direction sought with a large enough effect; inconclusive = small, poorly fitted or top-dose-only effect, or another doubt; inactive = no such curve, though single readings can be large; an effect the other way counts as inactive or inconclusive. Potency is read from the fitted curve at half-maximal effect.

SMILES	KB-3-1 tox	KB-V1 MDR tox	MCF10A rereplic	PTAP TSG101 blk	SW480 rereplic	PINK1 expr mod
Cc1cccn2c(=O)cc(CSc3nnc(NC(=O)COc4ccccc4)s3)nc12	·	·	·	·	·	0.6%
Cc1cc(=O)[nH]c2ccc(Cc3ccccc3)cc12	?	9.2µM*	?	-1.7%	-4.0%	13.0%
Cc1cc(C)c2nc(N(Cc3cccnc3)C(=O)c3cccs3)sc2c1	i	?	·	·	·	-1.0%
Cc1c(/C=N/NC(=O)c2cccs2)c2ccccc2n1Cc1ccccc1Cl	?	?	16.4µM*	-8.2%	14.6µM*	-1.7%
O=C(Nc1nc(-c2ccc(Br)cc2)ns1)c1ccc(F)cc1	·	·	·	·	·	2.4%
CCC(=O)NCc1nc2ccccc2n1Cc1ccccc1F	i	23.1µM*	7.6%	-0.4%	-5.3%	-0.8%
Cc1cc(C)c(NC(=O)C2CCN(c3nnc(C)c4c(C)n(-c5ccccc5)nc34)CC2)c(C)c1	i	i	·	·	·	-0.3%
COc1ccc(C(=O)/C=C\c2ccc(NC(=O)c3cccs3)cc2)cc1	?	?	?	-0.7%	18.4µM*	?
O=C(/C=C/c1cccc(Cl)c1)c1ccc([N+](=O)[O-])o1	?	i	2.31µM*	-3.2%	1.46µM*	-1.3%
CS(=O)(=O)Nc1ccc(-c2nc3ccccc3s2)cc1	?	?	·	·	·	0.6%
CO[C@@H]1CN(C)C(=O)c2ccc(NC(=O)C3CCC3)cc2OC[C@H](C)N(CC2CCCCC2)C[C@H]1C	i	?	·	·	·	·
COC(=O)c1c(NC(=O)/C=C/c2ccc3c(c2)OCO3)sc(C)c1C	i	i	?	-0.3%	-5.0%	5.2%
C=C[C@@H]1c2ccccc2N(S(=O)(=O)c2ccc(C)cc2)[C@H](c2ccc(OC(C)=O)cc2)C1(C#N)C#N	18.4µM*!	?	?	-1.3%	?	9.3%
Cc1ccc(S(=O)(=O)Oc2ccc(/C=C(/NC(=O)c3ccccc3)C(=O)NCC(=O)O)cc2)cc1	i	i	-3.2%	-5.0%	6.51µM*	3.4%
NS(=O)(=O)c1ccc(N2N=C(c3ccccc3)CC2c2ccccc2Br)cc1 (stereo not drawn)	i	i	?	0.9%	11.6µM*	-1.0%
Cc1oc(-c2cccc(NC(=O)c3ccccn3)c2)nc1CNC(=O)C#Cc1ccccc1	·	·	·	·	·	0.1%
COc1ccc(CC(=O)N2N=C(c3ccncc3)CC2(O)C(F)(F)F)cc1 (stereo not drawn)	i	5.17µM*	?	0.8%	18.4µM*	10.4%
N#Cc1c(NCCCO)nc(-c2ccco2)c2c1CCCC2	i	i	18.4µM*	-8.5%	5.8µM*	0.1%
COc1cc(OC)c2c(-c3cccc(/C=C/c4ccc(F)cc4)c3)cc(=O)oc2c1	i	i	0.3%	1.1%	-29.3%[9.22 µM]	9.7%
O=[N+]([O-])c1cc(C(F)(F)F)ccc1NCCCCNS(=O)(=O)c1ccc(Cl)cc1	?	20.6µM*	15.7%	-0.1%	?	?
CCOc1cc(-c2cc(-c3ccc(C)cc3)nc(N)c2C#N)ccc1O	5.8µM*	8.2µM*	20.6µM*	-0.2%	16.4µM*	1.6%[38.3 µM]
Cc1ccc(F)c([C@H]2[C@@H]3C=CCC[C@@]3(C)C(=O)N2Cc2ccccc2)c1	i	i	23.1µM*	·	-3.6%	7.7%
COc1ccc(-c2cccc(-c3cc(=O)oc4cc(OC)c(OC)c(OC)c34)c2)cc1	?	23.1µM*	?	-4.4%	?	6.1%
Cc1cccc(-n2c(C)cc(/C=N/n3cnnc3)c2C)c1	?	18.4µM*	?	-6.2%	8.3%	-2.5%
COc1ccccc1N1CCN(C(=O)/C=C/c2cccc([N+](=O)[O-])c2)CC1	i	i	1.1%	-4.7%	-90.6%	-1.7%
SMILES	KB-3-1 tox	KB-V1 MDR tox	MCF10A rereplic	PTAP TSG101 blk	SW480 rereplic	PINK1 expr mod
CCOC(=O)c1ccc(N2C(=O)C(CC(=O)NC)N(CCc3ccc(OC)c(OC)c3)C2=S)cc1 (stereo not drawn)	i	i	20.6µM*	-4.2%	6.7%[1.84 µM]	?
Cc1ccc(/C=C2\SC(=S)N(C3CCS(=O)(=O)C3)C2=O)o1 (stereo not drawn)	i	i	0.8%	-5.0%	16.4µM*	-0.5%
CCOc1ccc(N(CC(=O)NCc2ccc(C)cc2)S(=O)(=O)c2c(C)noc2C)cc1	i	i	·	·	·	-0.2%
Cc1cccc(NC(=O)C(=O)c2cc(C)n(-c3ccccc3)c2C)c1C	i	i	·	·	·	1.2%
Cc1cccc(-n2c(=O)c3c(c4cc(C)ccc4n3C)n(CC(=O)NCCC3=CCCCC3)c2=O)c1	i	i	·	·	·	3.5%
Cc1ccc(-n2ncc3c(=O)n(CC(=O)N4CCCc5ccccc54)cnc32)cc1C	i	18.4µM*	?	0.8%	-5.5%	7.4%
CCC1CN(C(=O)Nc2ccccc2C(F)(F)F)c2ccccc2S1 (stereo not drawn)	i	i	·	·	·	-0.5%
Cc1cnc(=O)[nH]c1SCC(=O)Nc1cc(C(F)(F)F)ccc1Cl	i	i	·	·	·	0.5%
CCOC(=O)c1cc(-c2ccccc2)n(CC(=O)Nc2ccccc2OCC)c1C	·	·	·	·	·	0.5%
CCc1ccc(NC(=O)c2cc(=O)c3ccc(C)c(C)c3o2)cc1	i	5.8µM*	·	·	·	10.7%
COc1ccc(C2=Nn3c(nc4sc(C(=O)Nc5cccc(C)c5)c(C)c4c3=O)SC2)cc1	·	·	·	·	·	0.9%
Cc1ccc(N(Cc2ccccc2)C(=O)c2ccc(F)c(S(=O)(=O)N3CCOCC3)c2)cc1	?	3.66µM*	12.1%	-0.7%	5.6%	-2.3%
COc1ccc(C(C(=O)NC(C)(C)C)N(C(=O)CCC(=O)Nc2cc(C)on2)c2cc(C)cc(C)c2)cc1 (stereo not drawn)	i	14.6µM*	10.7%	-4.1%	-2.0%	3.2%
COc1ccc(C2NCCc3c2[nH]c2ccccc32)cc1CSc1nc2ccccc2s1 (stereo not drawn)	?	23.1µM*	?	-3.5%	·	-2.7%
COc1ccc(C(C)NC(=O)c2ccncc2)cc1OC (stereo not drawn)	i	?	-3.2%	-0.5%	?	1.5%
